This is an account of results in PubChem BioAssay (Tox21).

The structures appear in SMILES notation. Records with an inconclusive call do not appear. Activity calls are given as the source filed them. Calls follow the shape of the full dose curve.
% is scaled to controls: 0 for no effect and ±100 for the full control effect; potency is read from the fitted curve at half-maximal effect.

Sequence of Acetylcholinesterase (Homo sapiens) (P22303 whole entry, looked up): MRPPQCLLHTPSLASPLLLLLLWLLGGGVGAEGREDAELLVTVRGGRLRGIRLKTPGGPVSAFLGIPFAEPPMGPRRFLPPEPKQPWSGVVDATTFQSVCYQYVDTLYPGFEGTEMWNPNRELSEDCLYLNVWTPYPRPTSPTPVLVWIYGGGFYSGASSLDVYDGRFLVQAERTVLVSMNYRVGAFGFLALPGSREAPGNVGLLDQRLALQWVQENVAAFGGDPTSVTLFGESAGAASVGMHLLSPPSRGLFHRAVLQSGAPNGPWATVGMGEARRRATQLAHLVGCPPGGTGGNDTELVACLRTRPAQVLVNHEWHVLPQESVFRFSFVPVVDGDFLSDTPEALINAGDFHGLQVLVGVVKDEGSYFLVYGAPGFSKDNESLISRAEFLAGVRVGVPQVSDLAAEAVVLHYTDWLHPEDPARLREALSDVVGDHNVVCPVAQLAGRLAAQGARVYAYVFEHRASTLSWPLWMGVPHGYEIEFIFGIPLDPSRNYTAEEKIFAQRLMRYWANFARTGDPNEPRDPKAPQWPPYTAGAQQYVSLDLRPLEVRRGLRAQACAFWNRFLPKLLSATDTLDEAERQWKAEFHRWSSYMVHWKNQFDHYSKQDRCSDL

The target of this assay is Acetylcholinesterase (Homo sapiens) (UniProt P22303). Kind of assay: Acetylcholinesterase (AChE) small molecule antagonists: fluorescence cell-based qHTS assay (AID 1347398). Also: nearly all actives have a fitted effect of over 50% in size. Conditions: SH-SY5Y cells; Potency: AChE activity; outcome: AChE activity; series mostly up to 115 µM; activity change, negative = inhibition: at the top concentration. An excerpt:
National Center for Advancing Translational Sciences [NCATS]
Division of Preclinical Innovation [DPI]
U.S. Environmental Protection Agency [EPA]
National Institutes of Environmental Health Sciences [NIEHS]
National Toxicology Program [NTP]
U.S. Food and Drug Administration [FDA]
Acetylcholinesterase (AChE) is the primary cholinesterase in the body that hydrolyzes a key neurotransmitter, acetylcholine. Inhibition of AChE activity can lead to neurotoxicity. Known inhibitors of AChE include organophosphorous pesticides (OP), chemical warfare agents, drugs, and various phytochemicals.
A homogenous cell-based assay using Amplitetrade mark Fluorimetric Acetylcholinesterase Assay Kit *Green Fluorescence* (AAT Bioquest, Sunnyvale, CA) was used to evaluate the chemicals in the Tox21 10K library that inhibit AChE activity. The assay uses Thiolite Green to quantify the thiocholine produced from the hydrolysis of acetylthiocholine by AChE from the SH-SY5Y cells. AChE can hydrolyze acetylthiocholine to create thiocholine. Thiolite Green is fluorescent when reacting with thiocholine. It has spectral properties similar to those of fluorescein. The fluorescence intensity of Thiolite Green is used to measure AChE activity. Its signal can be easily read by a fluorescence microplate reader at Ex/Em = 490/520 nm.
Tox21 Assay Protocol Summary:
For cell-based AChE assay, 2,000 SH-SY5Y cells in 4 uL/well were dispensed into black, clear-bottom 1536-well plates using a Multidrop Combi (Thermo Scientific) dispenser. The assay plates were incubated overnight at 37 C to allow cells to attach to the wells, followed by the transfer of 23 nL compound or DMSO (vehicle control) by a Pintool station (Wako Automation, CA). The plates were incubated for 30 min at 37 C and 5% CO2, followed by the addition of 4 uL of detection cocktail solution (ThioliteGreen, acetylthiocholine) into each well using Flying Reagent Dispenser (Beckman Coulter, CA) and then following 40 min incubation at room temperature. Fluorescent intensity (Ex/Em = 490/520 nm) was measured using an Envision plate reader (PerkinElmer, MA).
(Quantitative high-throughput screening tests each substance at several concentrations.)
Turning to `OCC(F)(F)F`, the “activity change, negative = inhibition” value was 1.97% (inactive).
For the molecule `CCCCC(CC)COCCO` (stereo not given), the “activity change, negative = inhibition” value was 0.706% (inactive).
On to `CC(C)=CCC/C(C)=C/C=N/O`, for which the “activity change, negative = inhibition” value is -13.7% (inactive).
Still for that read-out and setting: in the case of `CC(C)c1cccc(C(C)C)c1NC(=O)NS(=O)(=O)c1cc(C(C)(C)O)co1` it was 0.604% (inactive).
For `Cc1cc(C(C)(C)C)cc(C)c1CC1=NCCN1`, the “activity change, negative = inhibition” value is -5.19% [at 53.7 µM] (inactive).
Still for that read-out and setting: in the case of `CCCCCCCCCCCCCCCCCCCl` it was 5.41% [at 10.5 µM] (inactive); in that of `CC(CO)CO`, 5.22% (inactive).
With `CCCCCCCCCCCCCCCCOS(=O)(=O)O`, the “activity change, negative = inhibition” value is 3.76% [at 53.7 µM] (inactive).
On the same count and under the same terms, the figure for `CCOC(=O)c1ccc(N(C)C)cc1` is -1.16% (inactive).
Same read-out and setting: the figure for `Cc1occc1C(=O)Nc1ccc(C(=O)N2CCC(F)(F)/C(=C\C(=O)N3CCC(N4CCCCC4)CC3)c3ccccc32)cc1` is -13.8% [at 53.7 µM] (inactive); for `CC(C)COC(=O)c1ccc(O)cc1` it is 0.751% (inactive).
Same read-out and setting: in the case of `CCCCN` it was 1.48% [at 53.7 µM] (inactive); in that of `CC(C)CCCO`, -0.291% (inactive).
`CCCCOCCCC`: the “activity change, negative = inhibition” value was -0.624% (inactive).
On the same count and under the same terms, the figure for `O=C(CCOCCOCCOCCOCCC(=O)Nc1c(I)cc(I)c(C(=O)O)c1I)Nc1c(I)cc(I)c(C(=O)O)c1I` is 3.95% [at 53.7 µM] (inactive); for `C[C@@H]1CN(c2c(F)c(F)c3c(=O)c(C(=O)O)cn(C4CC4)c3c2F)C[C@H](C)N1` it is 0.907% [at 23.8 µM] (inactive); for `CC(C)COC(=O)COc1cc(Cl)c(Cl)cc1Cl` it is -10.3% (inactive).
With `CCOc1ccccc1O[C@H](c1ccccc1)[C@H]1CNCCO1`, the molecule was called inactive.
For the molecule `COc1cccc(OC)c1`, the “activity change, negative = inhibition” value was 2.16% (inactive).
The same measure, in the same setting: in the case of `OCCCc1cccnc1` it was -0.297% (inactive).
`CCCCCC(=O)CC`: the “activity change, negative = inhibition” value is 15.9% (inactive).
On to `CO/N=C(\C(=O)N[C@@H]1C(=O)N2C(C(=O)O)=C(CSc3nc(=O)c(O)nn3C)CS[C@H]12)c1csc(N)n1`, for which the “activity change, negative = inhibition” value was 4.41% [at 53.7 µM] (inactive).
Take `CC(=O)Nc1ccc(S(=O)(=O)Cl)cc1`: the “activity change, negative = inhibition” value is 1.84% (inactive).
On the same count and under the same terms, the figure for `C=C(C)C(=O)OCC(O)COc1ccc(C(C)(C)c2ccc(OCC(O)COC(=O)C(=C)C)cc2)cc1` (stereo not given) is -5.06% (inactive); for `CC(=O)S[C@@H]1CC2=CC(=O)CC[C@]2(C)[C@H]2CC[C@@]3(C)[C@@H](CC[C@@]34CCC(=O)O4)[C@H]12` it is -1.54% (inactive); for `C=COCCOCCOCCOC=C` it is 4.8% (inactive).
On the same count and under the same terms, the figure for `CCCCCCOC(=O)C(C)CC` (stereo not given) is 0.616% (inactive).
Still for that read-out and setting: in the case of `O=C(/N=N/C(=O)OCc1ccccc1)OCc1ccccc1` it was -8.4% (inactive).
`CCCCOC(=O)CCCCC(=O)OCCCC`: the “activity change, negative = inhibition” value was 5.92% (inactive).
Still for that read-out and setting: in the case of `CNC(=O)c1cnn(-c2nc(N)c3ncn([C@@H]4O[C@H](CO)[C@@H](O)[C@H]4O)c3n2)c1` it was -1.2% [at 53.7 µM] (inactive); in that of `CCC(C)(CCC(C)C)C(=O)O` (stereo not given), 1% (inactive).
`CCCCCCCC[P+](CCCCCCCC)(CCCCCCCC)CCCCCCCC`: the Potency is 62.9 µM (active).
Turning to `CC(C)(C)c1ccccc1`, the “activity change, negative = inhibition” value is 4.6% (inactive).
Take `CCC(CO)(CO)[N+](=O)[O-]`: the “activity change, negative = inhibition” value is -1.94% (inactive).
Take `c1ccc(C[P+](c2ccccc2)(c2ccccc2)c2ccccc2)cc1`: the Potency was 12.6 µM (active).
Regarding `CC(=O)N[C@@H](CC(C)C)C(=O)O`, the “activity change, negative = inhibition” value was 5.03% [at 53.7 µM] (inactive).
Same read-out and setting: in the case of `C=CCN1CCc2nc(N)sc2CC1` it was -0.233% [at 53.7 µM] (inactive); in that of `OCCCS`, 0.931% (inactive).
Still for that read-out and setting: in the case of `CCCCN1C=CN(C)C1` it was -2.29% [at 23.8 µM] (inactive).
On the same count and under the same terms, in the case of `CCC(C)COC(=O)CC(C)C` (stereo not given) it was 5.88% (inactive).
